The source made the active and inactive calls. Rule for the calls: active = hit-call score of the fitted dose curve at least 0.9, where 1 is the maximum; inactive = score below 0.9.
Legend:
Conditions in all cases: mRNA level, 48 h; actives raise or lower the signal
CYP2C9 (gene 1559) = experiment: LTEA_HepaRG_CYP2C9: Life Technologies and Expression Analysis (LTEA) Assay for CYP2C9 using HepaRG (AID 2283484)
Outline: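 Differentiated human HepaRG cells were exposed 48 h in serum-free induction medium to eight half-log concentrations up to 100 uM in 0.5% DMSO. CYP2C9 mRNA was measured by qRT-PCR, normalized to ACTB, GAPDH and POLR2A, and fitted bidirectionally against DMSO.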

CYP2E1 (gene 1571) = experiment: LTEA_HepaRG_CYP2E1: Life Technologies and Expression Analysis (LTEA) Assay for CYP2E1 using HepaRG (AID 2283485)
Outline: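 Human liver line HepaRG, plated 48 h, then serum-free induction medium + chemical x 48 h; 8-pt CRC from 100 uM, half-log, 0.5% DMSO, n=2. Readout: CYP2E1 mRNA qRT-PCR vs ACTB/GAPDH/POLR2A; bidirectional fit vs DMSO.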

CYP4A11 (gene 1579) = experiment: LTEA_HepaRG_CYP4A11: Life Technologies and Expression Analysis (LTEA) Assay for CYP4A11 using HepaRG (AID 2283486)
Outline: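 CYP4A11 transcript levels were quantified by TaqMan qRT-PCR after HepaRG human liver cells were treated for 48 hours with test chemicals (top 100 uM, half-log dilutions, 0.5% DMSO). Gain or loss of signal was fitted relative to DMSO.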

[1] = read-out: Cytochrome P450 3A4 (Homo sapiens) (UniProt P08684); experiment: LTEA_HepaRG_CYP3A4: Life Technologies and Expression Analysis (LTEA) Assay for CYP3A4 using HepaRG (AID 2283487)
Outline: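 In a human hepatic line (HepaRG), duplicate wells were treated 48 h with up to 100 uM chemical in half-log dilutions. Endpoint: CYP3A4 mRNA induction or loss relative to 0.5% DMSO vehicle, by qRT-PCR.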

[2] = read-out: DNA damage-inducible transcript 3 (DDIT3), DDIT3 (gene 1649); experiment: LTEA_HepaRG_DDIT3: Life Technologies and Expression Analysis (LTEA) Assay for DNA damage-inducible transcript 3 (DDIT3) using HepaRG (AID 2283488)
Outline: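 HepaRG plated 48 h, switched to serum-free induction medium, dosed 48 h (100 uM top, half-log, 8 pts, 0.5% DMSO, n=2); RNA isolated; DDIT3 by qRT-PCR; bidirectional curve fit vs DMSO.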

[3] = read-out: Pro-epidermal growth factor (Homo sapiens) (UniProt P01133); experiment: LTEA_HepaRG_EGF: Life Technologies and Expression Analysis (LTEA) Assay for Epidermal growth factor (EGF) using HepaRG (AID 2283489)
Outline: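 qRT-PCR readout of EGF transcript after 48 h chemical exposure of HepaRG cells; eight concentrations from 100 uM down in half-log steps, duplicate wells, 0.5% DMSO vehicle. Bidirectional curve fitting against DMSO baseline.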

[4] = read-out: Early growth response protein 1 (EGR1) transcription factor, EGR1 (gene 1958); experiment: LTEA_HepaRG_EGR1: Life Technologies and Expression Analysis (LTEA) Assay for Early growth response protein 1 (EGR1) transcription factor using HepaRG (AID 2283490)
Outline: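 Differentiated human HepaRG cells in serum-free induction medium were exposed in duplicate for 48 h to eight concentrations (top 100 uM, half-log steps) in 0.5% DMSO. EGR1 mRNA was quantified by qRT-PCR, normalized to ACTB, GAPDH and POLR2A, and fitted bidirectionally versus DMSO.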

[5] = read-out: Ezrin (EZR), EZR (gene 7430); experiment: LTEA_HepaRG_EZR: Life Technologies and Expression Analysis (LTEA) Assay for Ezrin (EZR) using HepaRG (AID 2283491)
Outline: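 Gain or loss of EZR mRNA is scored relative to 0.5% DMSO in human HepaRG cultures treated 48 h with test chemicals in duplicate, eight half-log concentrations from 100 uM.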

[6] = read-out: Cytochrome P450 3A7 (Homo sapiens) (UniProt P24462); experiment: LTEA_HepaRG_CYP3A7: Life Technologies and Expression Analysis (LTEA) Assay for CYP3A7 using HepaRG (AID 2283492)
Outline: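 CYP3A7 transcript levels were read by TaqMan qRT-PCR on Fluidigm arrays after 48 h chemical exposure of human HepaRG cells, with housekeeping-gene normalisation. Eight half-log concentrations up to 100 uM in 0.5% DMSO were tested in duplicate.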

CYP3A5 (gene 1577) = experiment: LTEA_HepaRG_CYP3A5: Life Technologies and Expression Analysis (LTEA) Assay for CYP3A5 using HepaRG (AID 2283493)
Outline: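 HepaRG plated 48 h, switched to serum-free induction medium, chemicals added 48 h (max 100 uM, half-log, 0.5% DMSO). RNA isolated; CYP3A5 by TaqMan qRT-PCR. Gain/loss vs DMSO.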

Sequence of Cytochrome P450 3A7 (Homo sapiens) (P24462 whole entry, looked up): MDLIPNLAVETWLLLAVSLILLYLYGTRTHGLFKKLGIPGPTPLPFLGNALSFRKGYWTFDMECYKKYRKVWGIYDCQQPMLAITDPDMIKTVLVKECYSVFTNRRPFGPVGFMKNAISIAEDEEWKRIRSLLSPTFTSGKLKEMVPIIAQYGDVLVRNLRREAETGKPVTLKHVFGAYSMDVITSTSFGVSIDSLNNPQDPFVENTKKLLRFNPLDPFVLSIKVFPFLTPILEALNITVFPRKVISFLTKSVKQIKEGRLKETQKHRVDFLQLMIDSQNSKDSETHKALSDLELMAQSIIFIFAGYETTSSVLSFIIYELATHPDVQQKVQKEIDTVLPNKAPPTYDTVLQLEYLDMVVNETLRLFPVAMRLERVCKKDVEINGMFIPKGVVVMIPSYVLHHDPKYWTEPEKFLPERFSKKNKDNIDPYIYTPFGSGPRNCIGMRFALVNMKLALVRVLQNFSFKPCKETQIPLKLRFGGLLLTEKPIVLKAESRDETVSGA
Sequence of Cytochrome P450 3A4 (Homo sapiens) (P08684 whole entry, looked up): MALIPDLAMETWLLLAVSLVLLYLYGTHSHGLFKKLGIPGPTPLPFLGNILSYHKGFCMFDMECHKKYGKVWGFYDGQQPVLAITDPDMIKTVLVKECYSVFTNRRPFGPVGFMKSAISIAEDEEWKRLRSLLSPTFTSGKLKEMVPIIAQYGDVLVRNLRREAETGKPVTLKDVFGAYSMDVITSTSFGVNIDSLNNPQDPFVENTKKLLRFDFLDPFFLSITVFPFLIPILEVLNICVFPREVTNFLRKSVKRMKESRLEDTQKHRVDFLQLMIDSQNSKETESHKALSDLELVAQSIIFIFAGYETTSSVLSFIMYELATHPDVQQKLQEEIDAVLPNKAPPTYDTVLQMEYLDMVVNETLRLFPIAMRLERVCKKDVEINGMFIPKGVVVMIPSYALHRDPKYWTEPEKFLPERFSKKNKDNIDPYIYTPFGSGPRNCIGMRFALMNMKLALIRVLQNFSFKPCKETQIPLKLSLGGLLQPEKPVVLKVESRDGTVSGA

SMILES	outcome (CYP2C9 (gene 1559))	outcome (CYP2E1 (gene 1571))	outcome (CYP4A11 (gene 1579))	outcome [1]	outcome [2]	outcome [3]	outcome [4]	outcome [5]	outcome [6]	outcome (CYP3A5 (gene 1577))	AC50 (CYP2E1 (gene 1571))	AC50 (CYP4A11 (gene 1579))	AC50 [1]	AC50 [2]	AC50 [3]	AC50 [6]	AC50 [4]
O=P1(N(CCCl)CCCl)NCCCO1 (centres undefined)	inactive	inactive	inactive	inactive	inactive	inactive	inactive	inactive	inactive	inactive	–	–	–	–	–	–	–
ClC1=C(Cl)C2(Cl)C3C(Cl)C(Cl)CC3C1(Cl)C2(Cl)Cl (centres undefined)	inactive	–	–	–	–	–	inactive	inactive	inactive	inactive	27.7 µM (active)	24.6 µM (active)	4.39 µM (active)	82.1 µM (active)	18.4 µM (active)	–	–
Nc1ccc(Cl)cc1	inactive	inactive	inactive	inactive	inactive	inactive	inactive	inactive	inactive	inactive	–	–	–	–	–	–	–
CCOc1ccc(C(C)(C)COCc2cccc(Oc3ccccc3)c2)cc1	inactive	–	–	–	inactive	–	inactive	inactive	–	inactive	26 µM (active)	61.5 µM (active)	4.91 µM (active)	–	15 µM (active)	1.64 µM (active)	–
CCOP(=S)(OCC)SCSCC	inactive	inactive	inactive	–	inactive	inactive	inactive	inactive	inactive	inactive	–	–	13.9 µM (active)	–	–	–	–
Nc1ccc2ccccc2c1	inactive	–	inactive	inactive	inactive	inactive	inactive	inactive	inactive	inactive	33.8 µM (active)	–	–	–	–	–	–
O=C(O)C1C(C(=O)O)C2(Cl)C(Cl)=C(Cl)C1(Cl)C2(Cl)Cl (centres undefined)	inactive	inactive	inactive	inactive	inactive	inactive	inactive	inactive	inactive	inactive	–	–	–	–	–	–	–
CN(C)C(=O)Cl	inactive	inactive	inactive	inactive	inactive	inactive	inactive	inactive	inactive	inactive	–	–	–	–	–	–	–
CCCCN(CCCC)SN(C)C(=O)Oc1cccc2c1OC(C)(C)C2	inactive	–	inactive	–	inactive	inactive	inactive	inactive	–	inactive	41.5 µM (active)	–	8.27 µM (active)	–	–	4.49 µM (active)	–
O=C(O)C(Cl)Cl	inactive	inactive	inactive	inactive	inactive	inactive	inactive	inactive	inactive	inactive	–	–	–	–	–	–	–
CCCCc1ccccc1	inactive	inactive	inactive	inactive	inactive	inactive	inactive	inactive	inactive	inactive	–	–	–	–	–	–	–
CCCCN(CCCC)N=O	inactive	inactive	inactive	inactive	inactive	inactive	inactive	inactive	inactive	inactive	–	–	–	–	–	–	–
c1nc[nH]n1	inactive	inactive	inactive	inactive	inactive	inactive	–	inactive	inactive	inactive	–	–	–	–	–	–	0.109 µM (active)
c1cc2c3c(cccc3c1)CC2	inactive	–	inactive	inactive	inactive	inactive	inactive	inactive	inactive	inactive	0.391 µM (active)	–	–	–	–	–	–
O=[N+]([O-])c1ccc(Cl)c(Cl)c1	inactive	inactive	inactive	inactive	inactive	inactive	inactive	inactive	inactive	inactive	–	–	–	–	–	–	–
CCOP(=S)(Oc1ccc([N+](=O)[O-])cc1)c1ccccc1 (centres undefined)	inactive	–	–	–	inactive	–	inactive	inactive	–	–	37.3 µM (active)	10.8 µM (active)	4.84 µM (active)	–	21.4 µM (active)	2.87 µM (active)	–
Cc1ccc(N)cc1N	inactive	–	inactive	inactive	inactive	inactive	inactive	inactive	inactive	inactive	18.6 µM (active)	–	–	–	–	–	–
c1ccc(OP(Oc2ccccc2)Oc2ccccc2)cc1	inactive	inactive	inactive	inactive	inactive	inactive	inactive	inactive	inactive	inactive	–	–	–	–	–	–	–
OCC1CO1 (centres undefined)	inactive	inactive	inactive	inactive	inactive	inactive	inactive	inactive	inactive	inactive	–	–	–	–	–	–	–
c1ccc2c(c1)Nc1ccccc1S2	inactive	–	inactive	inactive	inactive	inactive	inactive	inactive	inactive	inactive	66.2 µM (active)	–	–	–	–	–	–

Reference: PubChem BioAssay (EPA / NIEHS)
